22 compounds from PubChem BioAssay (NCATS) can be followed below.

Values without a mark were called inactive. Records with an inconclusive call do not appear. A call without a number means that no potency is given here. Calls of active or inactive are those of the source. Unless noted, calls follow the shape of the dose curve; as a rule, active = well fitted curve in the direction sought with a large enough effect; inconclusive = small, poorly fitted or top-dose-only effect, or another doubt; inactive = no such curve, though single readings can be large; an effect the other way counts as inactive or inconclusive.

The target of experiment [1] is Guanine nucleotide-binding protein G(i) subunit alpha-1 (Homo sapiens) (UniProt P63096). Put plainly: qHTS Assay for Inhibitors of RGS12 GoLoco Motif Activity (Green Fluorophore) (AID 879).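 Also: negative values mean loss of peptide binding seen as reduced polarization.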 Particulars: Galphai1/FITC-RGS12 GoLoco peptide, fluorescence polarization; series mostly up to 57.1 µM. In a few lines:
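A drop in FITC polarization marked displacement of the FITC-tagged RGS12 GoLoco peptide (10 nM) from Gαi1 (50 nM). Compounds were incubated 10 min at room temperature in Tris pH 7.5 buffer containing 150 mM NaCl, 0.1 mM GDP and 0.05% NP40; unlabeled peptide titration served as control.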

Experiment [2] addresses Cytochrome P450 3A4 (Homo sapiens) (UniProt P08684). Put plainly: qHTS Assay for Activators of Cytochrome P450 3A4 (AID 885). Also: nearly all actives have a fitted effect of over 65% in size. Particulars: recombinant CYP3A4, Luciferin-PPXE luminescence, 60 min; series mostly up to 57.1 µM. In a few lines: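 Human CYP3A4 dealkylates Luciferin-PPXE to luciferin, which luciferase detection converts to light. Substrate was at its KM (25uM), buffer 200mM KPO4, reaction 60 min at RT.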

The nature of experiment [3]: Cellular Toxicity (caspase-3) NIH 3T3 (AID 666).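 Also: caspase signal read after 16 h compound exposure.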 As to conditions: NIH 3T3 caspase-3 activation, apoptosis/toxicity, 0% DMSO, 100% is 100 µM tamoxifen; series mostly up to 92.2 µM. In a few lines: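 Caspase-Glo 3/7 luminescence reported caspase activation in 1000 NIH 3T3 cells/well after 16 h compound exposure at 37 C. DMSO set basal and 100 uM tamoxifen set 100% stimulation; concentration-response modeled with the Hill equation for AC50.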

Experiment [4] can be described thus: Cellular Toxicity (caspase-3) Renal Proximal Tubule (AID 667).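 Also: cells exposed to compound for 16 hours at 37 °C before detection.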 As to conditions: renal proximal tubule cells, primary cells freshly taken from rat, solvent-only wells 0%, staurosporine 100%; series mostly up to 91.7 µM. The method, boiled down: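 Caspase 3/7 activation measured by luminescent aminoluciferin release in primary rat proximal tubule cells after 16 hr compound exposure at 37 °C. AC50 from Hill-fitted concentration-response, scaled between DMSO and 10 uM staurosporine.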

Experiment [5] deals with Cytochrome P450 3A4 (Homo sapiens) (UniProt P08684). Put plainly: qHTS Assay for Inhibitors and Substrates of Cytochrome P450 3A4 (AID 884). Also: nearly all actives have a fitted effect of over 50% in size. Particulars: recombinant CYP3A4, Luciferin-PPXE luminescence; series mostly up to 57.1 µM. In a few lines: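 Luminescent readout of luciferin produced by CYP3A4 (20 nM) dealkylation of Luciferin-PPXE, 25 uM (its KM). NADPH-driven reaction ran 60 min at RT after 10 min compound preincubation; data scaled to 57 uM ketoconazole as 100% inhibition.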
Cytochrome P450 3A4 (Homo sapiens), sequence (P08684 whole entry, looked up): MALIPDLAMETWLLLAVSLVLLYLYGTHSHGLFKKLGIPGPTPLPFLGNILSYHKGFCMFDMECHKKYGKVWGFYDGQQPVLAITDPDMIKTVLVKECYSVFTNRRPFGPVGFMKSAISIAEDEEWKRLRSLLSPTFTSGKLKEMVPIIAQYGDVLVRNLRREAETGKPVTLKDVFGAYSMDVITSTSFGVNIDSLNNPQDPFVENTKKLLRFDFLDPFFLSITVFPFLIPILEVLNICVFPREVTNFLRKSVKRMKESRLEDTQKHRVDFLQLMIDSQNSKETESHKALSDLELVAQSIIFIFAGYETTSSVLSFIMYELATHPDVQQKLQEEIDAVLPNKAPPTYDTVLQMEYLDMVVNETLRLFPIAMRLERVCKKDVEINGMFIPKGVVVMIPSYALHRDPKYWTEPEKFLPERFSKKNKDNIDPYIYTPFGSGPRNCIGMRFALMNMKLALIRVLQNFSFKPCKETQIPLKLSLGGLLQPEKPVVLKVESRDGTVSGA

Experiment [6] is described as follows: Confirmation and Secondary Assay for Modulators of Hemoglobin Beta Chain Splicing at IVS2 654 locus (AID 910).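 Also: per-well total GFP intensity by laser scanning cytometry after 2-day treatment.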 As to conditions: HeLa EGFP-654 splicing reporter, GFP fluorescence, 48 h; series mostly up to 46.1 µM. In a few lines:
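HeLa cells stably carrying EGFP interrupted by mutant beta-globin IVS2-654 intron (CMV-driven) were treated with compound for 2 days at 37C; corrected splicing was scored as total peak GFP intensity per well (488 nm excitation, 500-520 nm emission).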

In experiment [7] the target is Cytochrome P450 2C9 (Homo sapiens) (UniProt P11712). Put plainly: qHTS Assay for Inhibitors and Substrates of Cytochrome P450 2C9 (AID 883). Also: nearly all actives have a fitted effect of over 60% in size. As to conditions: recombinant CYP2C9, luciferin-H luminescence, 60 min; series mostly up to 25.6 µM. The method, boiled down:
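Human CYP2C9 (10nM) hydroxylated Luciferin-H (100uM, at its KM) to luciferin in 25mM KPO4. Compound was preincubated 10 min at 37C, then NADPH regeneration started a 60 min reaction at 37C. Luminescence was read after detection reagent, normalized to 57uM sulphaphenazole.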

For experiment [8], the target named is Cytochrome P450 2C19 (Homo sapiens) (UniProt P33261). Put plainly: qHTS Assay for Inhibitors and Substrates of Cytochrome P450 2C19 (AID 899). Also: nearly all actives have a fitted effect of over 60% in size. As to conditions: recombinant CYP2C19, luciferin-H EGE luminescence; series mostly up to 25.6 µM. The method, boiled down:
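Human CYP2C19 (5nM) with Luciferin-H EGE at 10uM (its KM) in 50mM KPO4 was preincubated with compound for 10 min at 37C. NADPH regeneration started a 60 min 37C reaction. Luciferin was read by luminescence, normalized to 57uM ketoconazole.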

The target of experiment [9] is Cytochrome P450 2D6 (Homo sapiens) (UniProt P10635). The experiment can be described thus: qHTS Assay for Inhibitors and Substrates of Cytochrome P450 2D6 (AID 891).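 Also: luciferin methyl ether substrate demethylated by CYP2D6 with NADPH regeneration; nearly all actives have a fitted effect of over 60% in size.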 As to conditions: recombinant CYP2D6, luciferin-ME EGE luminescence; series mostly up to 57.1 µM. In a few lines:
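Luminescent read-out of luciferin formed by 5 nM human CYP2D6 demethylating 30 uM Luciferin-ME EGE (Km level) over 60 min at room temperature after NADPH regeneration addition. Data normalized to full inhibition by 1.43 uM quinidine.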

A short description of experiment [10]: qHTS Assay for Identification of Small Molecule Agonists for Hypoxia Response Element Signaling Pathway (AID 914; active = well fitted activation curve with a large enough effect in the signal ratio, with a control signal flat, not every such curve was filed as active; the % refers to the signal ratio). Particulars: ME-180 (cervical carcinoma) HRE-bla reporter, beta-lactamase ratio, CoCl2, 17 h; active compounds read high. In a few lines: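 Positive modulation of EC50 CoCl2-induced hypoxia response element signaling is measured in ME-180 cells with a beta-lactamase reporter. Compounds are titrated, incubation runs 17 hours, and %Activity derives from the blue/green ratio.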

Guanine nucleotide-binding protein G(i) subunit alpha-1 (Homo sapiens), sequence (P63096 whole entry, looked up): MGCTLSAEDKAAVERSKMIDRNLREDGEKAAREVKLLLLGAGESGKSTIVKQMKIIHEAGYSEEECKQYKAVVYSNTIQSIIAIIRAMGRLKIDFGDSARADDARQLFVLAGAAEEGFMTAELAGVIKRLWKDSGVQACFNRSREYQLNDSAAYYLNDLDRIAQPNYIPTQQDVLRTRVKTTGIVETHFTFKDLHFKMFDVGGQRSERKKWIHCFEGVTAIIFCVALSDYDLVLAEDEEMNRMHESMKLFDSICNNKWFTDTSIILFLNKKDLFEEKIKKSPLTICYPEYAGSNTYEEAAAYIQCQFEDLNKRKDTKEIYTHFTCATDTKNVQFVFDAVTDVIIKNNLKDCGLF
Cytochrome P450 2C19 (Homo sapiens), sequence (P33261 whole entry, looked up): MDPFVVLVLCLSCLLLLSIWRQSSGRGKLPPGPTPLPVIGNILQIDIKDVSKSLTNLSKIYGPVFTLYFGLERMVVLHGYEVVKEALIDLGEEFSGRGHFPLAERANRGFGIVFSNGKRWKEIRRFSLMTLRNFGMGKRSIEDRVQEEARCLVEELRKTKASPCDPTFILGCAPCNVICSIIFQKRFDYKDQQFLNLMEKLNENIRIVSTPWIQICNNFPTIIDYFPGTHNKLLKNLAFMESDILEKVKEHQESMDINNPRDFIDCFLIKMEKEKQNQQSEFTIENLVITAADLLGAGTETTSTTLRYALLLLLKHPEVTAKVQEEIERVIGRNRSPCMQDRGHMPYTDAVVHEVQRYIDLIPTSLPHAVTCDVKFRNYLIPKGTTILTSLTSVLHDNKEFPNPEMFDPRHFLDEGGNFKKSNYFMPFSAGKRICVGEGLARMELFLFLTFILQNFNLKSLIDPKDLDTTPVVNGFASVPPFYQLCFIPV
Cytochrome P450 2C9 (Homo sapiens), sequence (P11712 whole entry, looked up): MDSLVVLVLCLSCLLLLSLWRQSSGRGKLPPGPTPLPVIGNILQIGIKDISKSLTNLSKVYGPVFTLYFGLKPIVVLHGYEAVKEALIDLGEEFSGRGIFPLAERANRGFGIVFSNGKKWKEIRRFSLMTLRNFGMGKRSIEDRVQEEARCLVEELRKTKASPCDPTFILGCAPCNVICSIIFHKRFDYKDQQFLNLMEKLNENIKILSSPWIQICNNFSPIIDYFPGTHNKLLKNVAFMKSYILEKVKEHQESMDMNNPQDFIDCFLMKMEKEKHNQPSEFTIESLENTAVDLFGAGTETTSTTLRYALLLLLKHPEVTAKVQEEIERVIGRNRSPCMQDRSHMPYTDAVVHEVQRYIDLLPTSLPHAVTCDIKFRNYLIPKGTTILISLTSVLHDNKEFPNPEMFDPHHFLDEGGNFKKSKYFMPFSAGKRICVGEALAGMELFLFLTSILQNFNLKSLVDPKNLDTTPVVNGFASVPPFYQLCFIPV
Cytochrome P450 2D6 (Homo sapiens), sequence (P10635 whole entry, looked up): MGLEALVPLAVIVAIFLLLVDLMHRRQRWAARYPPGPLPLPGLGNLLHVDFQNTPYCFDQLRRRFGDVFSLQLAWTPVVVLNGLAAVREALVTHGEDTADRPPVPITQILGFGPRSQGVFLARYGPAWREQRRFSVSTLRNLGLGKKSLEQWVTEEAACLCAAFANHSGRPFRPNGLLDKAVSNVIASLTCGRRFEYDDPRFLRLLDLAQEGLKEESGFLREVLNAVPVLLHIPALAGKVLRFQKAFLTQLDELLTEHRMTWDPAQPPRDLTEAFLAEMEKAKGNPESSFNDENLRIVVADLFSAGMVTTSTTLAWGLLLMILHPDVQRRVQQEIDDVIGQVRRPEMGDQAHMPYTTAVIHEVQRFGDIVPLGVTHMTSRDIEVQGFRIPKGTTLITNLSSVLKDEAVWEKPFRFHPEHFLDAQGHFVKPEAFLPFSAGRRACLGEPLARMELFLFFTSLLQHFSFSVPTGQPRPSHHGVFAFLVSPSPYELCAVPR

Consider `COc1ccc(CCNC[C@H](O)c2ccc(O)cc2)cc1OC`, for which the compound was called inactive in [1] and in experiment [2].
As to `O=S(=O)(O)O`, the result in [3] and in experiment [4] was inactive. Also, in experiment [5], the Potency result was “inactive”.
As to `CC1=C2[C@@H]([C@H](C)CC[C@H]2/C=C(\C)C(=O)O)[C@H](O)C1`, the compound was called inactive in experiment [3] and in [4]. Also, in experiment [5], the Potency result was “inactive”.
Regarding `CCCCCCCC/C=C\CCCCCCCC(=O)O`, the result in experiment [3] and in experiment [4] was inactive. For the same compound, the Potency result in experiment [5] is “inactive”.
Take `CCOc1ccc2c(c1)C(C)=CC(C)(C)N2`: the call in [3], in experiment [4], in experiment [2] and in [6] was inactive.
With `Cc1c(C)c2c(c(C)c1O)CC[C@@](C)(CCC[C@@H](C)CCC[C@@H](C)CCCC(C)C)O2`, the outcome in [7] and in experiment [8] was inactive.
Consider `CC(O)CO` (centres undefined), for which the call in experiment [3] and in experiment [4] was inactive. The Potency entry in experiment [5] is “inactive”.
Take `CCCCCCCC(=O)O`: the outcome in experiment [3] and in experiment [4] was inactive. The Potency result in experiment [5] is “inactive”.
On to `CCN(CC)Cc1cc(Nc2ccnc3cc(Cl)ccc23)ccc1O`, for which the outcome in experiment [7] and in experiment [8] was inactive. Besides, the Potency result in experiment [5] was “inactive”.
Regarding `CC[N+](C)(C)Cc1ccccc1Br`, the result in experiment [1] was inactive.
As to `CC(C)=O`, the compound was classed as inactive in experiment [3] and in experiment [4].
Take `IC(I)I`: the outcome in experiment [3] and in [4] was inactive. In addition, in experiment [5], the Potency entry is “inactive”.
With `CN=C(NC#N)Nc1ccc(C2=NNC(=O)C[C@@H]2C)cc1`, the call in [1], in experiment [7] and in [8] was inactive. Further, the Potency entry in experiment [9] was “inactive”. Also, in experiment [10], the activation was 1.72%.
As to `CC1=C(/C=C/C(C)=C/C=C/C(C)=C/CO)C(C)(C)CCC1`, the compound was called inactive in [3], in [4], in [2] and in [6].
Turning to `Cc1ccccc1`, the call in experiment [3] and in [4] was inactive. Moreover, in experiment [5], the Potency result was “inactive”.
Consider `CC(C)(C)NC(=O)[C@@H]1C[C@@H]2CCCC[C@@H]2CN1C[C@@H](O)[C@H](Cc1ccccc1)NC(=O)[C@H](CC(N)=O)NC(=O)c1ccc2ccccc2n1`, for which the compound was called inactive in experiment [3] and in [4].
With `CCCCC/C=C\C/C=C\CCCCCCCC(=O)O`, the call in [3], in [4] and in experiment [2] was inactive.
Regarding `O=CCCCC=O`, the result in experiment [3] and in experiment [4] was inactive. The Potency entry in experiment [5] is “inactive”.
With `CCOC(C)=O`, the compound was called inactive in experiment [3] and in experiment [4]. Further, in experiment [5], the Potency entry is “inactive”.
For `Nc1ccn([C@H]2CS[C@@H](CO)O2)c(=O)n1`, the compound was called inactive in experiment [3] and in experiment [4]. Also, in [5], the Potency result was “inactive”.
Turning to `O=C(O)CCC(=O)C(=O)O`, the outcome in [3], in experiment [4], in experiment [7] and in [8] was inactive. In [9], the activity change, negative = inhibition was 16.8% [at 11.4 µM].
With `Cc1onc(-c2ccccc2)c1C(=O)N[C@@H]1C(=O)N2[C@@H]1SC(C)(C)[C@@H]2C(=O)O`, the activation in experiment [10] was -2.15%.
